This passage reports PBM binding z-score results from the supplement of paper PMC6555819.

The subject of this experiment is PPARg DBDmut:RXRa IVT, anti-PPARg (DBD mutation: PPARg1 K132A/R137A, NR concentration 270 nM, RXRa partner concentration 90 nM). Put plainly: PBM binding z-score (relative to random genomic background probes); higher = stronger binding; sequences stand for … in GC…GCGATTGACAGCGTAGAATGAAGG
The gist of the method: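 For binding z-scores, the reference was random background probes on custom Agilent 4×180K protein-binding microarrays. These arrays were incubated 1 h with ligand-free nuclear receptor dimers in PBS pH 7.4, 2% milk, 0.02% Triton X-100, 1 mM DTT, 0.2 mg/mL BSA and 0.4 mg/ml salmon testes DNA. Fluorescence was scanned after antibody detection of each partner (one per run) and regression-normalized.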
CCTAGCAGGCCAATCTGGGTGACTCAAGGCTTGA showed a PBM binding z-score of -0.721.
The sequence CGAACTAGGTCAGAACTGGACAGTGAAGGATGAT came in with a PBM binding z-score of 2.69.
GGAACGAGGGCATTCGAGTTGATGGCATGGCGAT came in with a PBM binding z-score of -0.485.
Consider TCAGACAGGTGAAGGTAACTCCGGTACGCAGTCG, for which the PBM binding z-score was -0.276.
On to CGTCCCAGGTCAATGCTAGGTCAGTGAAAGCATT, for which the PBM binding z-score was -0.129.
The same measure for TCATATAGGTAAACAGGTGGAAGTCCGTAAGTTA: 0.862.
In the case of CCAGACAGGTGAAAGGTAACCCAGTCTGGTACGC it was -0.215.
CTACCAAGCTGAACAAGGTCGTTGATTACTATTC: the PBM binding z-score was 0.163.
In the case of GGAACGAGGGCGTTCGAGTTGATAGCATGGCGAT it was -1.48; in that of CAGCCTAGGTCTGGGCCAGTATAGGAGGAACGTT, -1.17.
In the case of GGAGACAGGTGAAACGCAGGTAACTCAGGGTGGC it was -1.26.
TAGCCTAGGTCATGGGCCGGTATACCACGCGAAC displayed a PBM binding z-score of -0.00724.
The same measure for CAAACTCGGTCACAGAGGTCAAAGTCCGTGCGTA: 1.83; for CCTACTGCGCCACGAAAGGTCATTGATTCAGTGA: 1.03; for GCGTACGGGTCAAAGGTTATAGCATGAATAGAAT: 0.234.
In the case of CCATACGGGTCACGAGGTTATAGCACGACGAGCG it was 1.88.
The same measure for TCATATAGGTAAATGCTAGGTGAAATTCCGATCT: 0.621; for CGAACGAGGGGATGAGTTGATAGCAAATGCCGAT: 0.241; for GCATATAGGTGATACAAGGTGAAAGTCCGATTGT: 0.633.
With CCGACTGCGGCAAAGGTTACCATACTCAGTACGA, the PBM binding z-score is 0.0182.
ACTATTAGTTGTGACGAGGGCAACCGATAGGTTG: the PBM binding z-score stood at 0.938.
In the case of TCGAGTAGGTTACCAATGGGGCATTCCGCTTTCT it was -0.775; in that of CGAACTAGGTCCTCCAGGACAGTGAATACATTGA, 0.246.
Regarding TCAAGTAGGTTACCAATGGGGCATTCAGCTTTCT, the PBM binding z-score came to 0.706.
In the case of GCTGTTAGGTCAACTGATGGTCAGCTAAAGCTCG, the PBM binding z-score is 0.716.
The same measure for TCATATAGGTAAACAGGTGCAAGTCCGTAAGTTA: 0.88.
The same measure for TCTTGTAGATCAATAGAGGATAAGAAAGTGCGCT: 0.6; for TTACCAGGGTGAAGGTCGTTGATCCCTCTGTAGA: 0.161.
The same measure for GCTAGCAGGCCATTTTGGTCACTCAATGACGGGC: -1.08.
Sequence CGTCCAAGGTCAATGCTAGGTCAGTGTAAGCATT had a PBM binding z-score of 0.641.
TATACAGCGTCAAAGGCCAGAGTACGAATGTCGA: the PBM binding z-score was -0.154.
The same measure for ATCTCGAGGTAAAGTTCAGTGAAAGATCGATAGA: 0.853.
CATACAGGGTCAGCTAGGCCAGTGTAGGGACGGC gave a PBM binding z-score of 0.598.
On to ATATGTAGGTTATCGCGTCATTCAGTTTGCGCAT, for which the PBM binding z-score was determined as 1.88.
In the case of CCGACTGGGGTAAAGGTTACCATACTCAGTACGA it was 0.251; in that of TAGCCTAGGTCATGCGGGCCAGGATAGTGTCGGC, -0.00181; in that of CCTAGTAGGTCAAGGTCACACACGCTATAGGTAC, 1.56.
TCGAGTAGGTTACCATTGGGGCATTCAGCTTTCT had a PBM binding z-score of -0.0492.
The same measure for TTACCAAGGTGGGCTGAGGTCGTTGATCCAACTC: -0.362; for AGAATGACGTTATACGTAGATCAGGGAAGAAAGT: 0.276.
